The values below come from PubChem BioAssay (NCATS).

Results filed as inconclusive are left out. Active and inactive are the calls of the source. Unless noted, how the calls were made is not given here.

A short description of assay [1]: qHTS profiling of the MIPE4 collection as inhibitors of Plasmodium falciparum (3D7) proliferation (AID 743344).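 Further: scaled between DMSO vehicle wells and 0.29 µM artemisinin as full inhibition.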 As to conditions: P. falciparum 3D7 in erythrocytes, SYBR Green DNA fluorescence, 72 h; at 28.5 µM unless noted. The gist of the method:
(§1)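 Erythrocytes infected with P. falciparum (0.3% parasitemia, 2.5% hematocrit) incubated with compounds 72 h at 37 C, 5% CO2. Lysis with saponin/Triton buffer containing SYBR Green I, overnight at room temperature in the dark; DNA fluorescence (485/535 nm) normalised to 0.29 uM artemisinin and DMSO.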
In general terms: qHTS replaces the single test concentration by a dilution series.

The nature of assay [2]: qHTS profiling of the MIPE4 collection as inhibitors of Plasmodium falciparum (DD2) proliferation (AID 743345). To be noted: P. falciparum Dd2 in erythrocytes, SYBR Green DNA, 72 h; at 28.5 µM unless noted. In a few lines:
as §1

A short description of assay [3]: qHTS profiling of the MIPE4 collection as inhibitors of Plasmodium falciparum (DD2) proliferation (Rep 2) (AID 743346). To be noted: P. falciparum Dd2 in erythrocytes, SYBR Green DNA, 72 h; at 28.5 µM unless noted. The gist of the method: as §1
Assay [4] in a line: qHTS profiling of the MIPE4 collection as inhibitors of Plasmodium falciparum (HB3) proliferation (AID 743347).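 Further: plate controls were DMSO vehicle wells for no effect and artemisinin wells for full effect.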 As to conditions: P. falciparum HB3 in erythrocytes, SYBR Green DNA, 72 h; at 28.5 µM unless noted. The gist of the method: as §1
The nature of assay [5]: High-throughput drug toxicity screening in the BPDCN cell line Gen2.2 (AID 1224824).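 Further: cells exposed to compounds for 48 h before reading.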 As to conditions: Gen2.2 BPDCN cells; at 45.8 µM (top of the series) unless noted. The gist of the method:
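Readout is ATP luminescence from Gen2.2 cells after two days of drug exposure in serum-containing medium at 37 °C. Values express percent activity, with vehicle defining full signal and 9.2 uM bortezomib defining zero.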

The nature of assay [6]: High-throughput drug toxicity screening in the BPDCN cell line Cal-1 (AID 1224825). To be noted: Cal-1 BPDCN cell viability, qHTS; at 45.8 µM (top of the series) unless noted. In a few lines: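 Exponentially growing Cal-1 cells, 500 per well in phenol red-free RPMI with 10% FBS, were exposed to compounds for 48 h at 37 °C, 5% CO2. Viability was read by CellTiter-Glo luminescence and normalised to DMSO (100%) and 9.2 uM bortezomib (0%).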

Assay [7] in a line: qHTS assay for measurement of the activity of small molecule inhibitors on Zika virus induced Caspase-3 activity in human iPSC derived neural progenitor cells (hNPCs) (AID 1224857; active means well fitted inhibition curve with a large enough effect; further: nearly all actives have a fitted effect of over 65% in size; further: potency means the concentration at half of the fitted maximal effect). As to conditions: hNPCs ZIKV-induced caspase-3/7, Caspase-Glo luminescence, 6 h; series mostly up to 45.7 µM. In a few lines:
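Values are percent inhibition of virus-induced caspase-3/7 signal, scaled between uninfected cells and ZIKV-infected cells. Infection used 2 FFU/cell for 6 h after 1 h compound exposure.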

Assay [8] in a line: qHTS Screen of the MIPE 4.0 Collection Against Ewings Sarcoma (RDES) (AID 1259252; active means well fitted inhibition curve with a large enough effect; further: nearly all actives have a fitted effect of over 35% in size; further: potency means the concentration at half of the fitted maximal effect). To be noted: RD-ES Ewing sarcoma viability, CellTiter-Glo, 48 h; series mostly up to 45.8 µM. In a few lines:
(§2)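 Here, cells in 5% FBS RPMI were exposed for two days (48 h) to compound dilutions added four hours after plating. ATP-based CellTiter-Glo luminescence measured viability, normalized to vehicle and no-cell blanks.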

Assay [9] is described as follows: qHTS Screen of the MIPE 4.0 Collection Against Ewings Sarcoma (EW8) (AID 1259255; active means well fitted inhibition curve with a large enough effect; further: nearly all actives have a fitted effect of over 35% in size; further: potency means the concentration at half of the fitted maximal effect;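 on viability: 100% = DMSO-treated cells and 0% = medium-only wells without cells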). As to conditions: EW8 Ewing sarcoma viability, CellTiter-Glo, 48 h; series mostly up to 45.8 µM. The gist of the method: as §2
Assay [10] in a line: qHTS assay for measurement of the activity of small molecule inhibitors on Zika virus induced Caspase-3 activity in human astrocytoma cells (AID 1224859; active means well fitted inhibition curve with a large enough effect;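 further: plate controls were ZIKV-infected untreated cells for no effect and uninfected cells for full effect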). As to conditions: SNB-19 ZIKV-induced caspase-3/7, luminescence, 6 h; series mostly up to 45.7 µM. The gist of the method:
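Compound added 1 h pre-infection; ZIKV 2 FFU/cell on SNB-19 cells, 6 h, 37 C/5% CO2. Caspase-Glo 3/7 luminescence; values as % inhibition of ZIKV-induced caspase activity.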

The nature of assay [11]: qHTS Screen of the MIPE 4.0 Collection Against Ewings Sarcoma (TC71) (AID 1259253; active means well fitted inhibition curve with a large enough effect; further: nearly all actives have a fitted effect of over 40% in size; further: potency means the concentration at half of the fitted maximal effect). To be noted: TC71 Ewing sarcoma viability, CellTiter-Glo, 48 h; series mostly up to 45.8 µM. The gist of the method: as §2
Assay [12] in a line: qHTS Screen of the MIPE 4.0 Collection Against Ewings Sarcoma (TC32) (AID 1259256; active means well fitted inhibition curve with a large enough effect; further: nearly all actives have a fitted effect of over 45% in size; further: potency means the concentration at half of the fitted maximal effect). As to conditions: TC32 Ewing sarcoma viability, CellTiter-Glo, 48 h; series mostly up to 45.8 µM. The gist of the method:
as §2

In the case of `COc1cccc(-c2cc(=O)c3ccccc3o2)c1N`, the parasite growth, % of DMSO control in assay [1] stood at 73.4%. Besides, the parasite growth remaining, % of DMSO control (lower = more inhibition) in assay [2] amounted to 91.1%. Also, in assay [3], the parasite growth, % of control (lower = inhibition) is 87.6%. This molecule came in with a growth, % of control in assay [4] of 60%. Moreover, the cell viability, % of control (lower = more cytotoxic) in assay [5] stood at 45.3%. Moreover, in assay [6], the viability (% of control) was 9.08%. In addition, in assay [7], the Potency is 18.7 µM (active). For the same molecule, the Potency result in assay [8] and in assay [9] was “inactive” each time.
For the molecule `CCCCCNC(=O)N1CCC(CN(Cc2ccc(Cl)cc2)Cc2ccc([N+](=O)[O-])s2)C1` (stereo not drawn), the parasite growth, % of DMSO control in [1] was found to be 60.8%. Also, in assay [2], the parasite growth remaining, % of DMSO control (lower = more inhibition) came out at 25.2%. The growth, % of control in assay [4] was 55.8%. Also, the cell viability, % of control (lower = more cytotoxic) in [5] was 15.7%. Also, the viability (% of control) in assay [6] is 44.4%. For the same molecule, the Potency result in assay [10] was “inactive”. The Potency in [8] is 20.9 µM (active).
As to `O=c1cc(-c2ccccc2)oc2cc(O)c(O)c(O)c12`, the parasite growth, % of DMSO control in assay [1] stood at 7.41%. The same molecule came in with a parasite growth remaining, % of DMSO control (lower = more inhibition) in assay [2] of 24.2%. The parasite growth, % of control (lower = inhibition) in [3] was 28.3%. This molecule displayed a growth, % of control in assay [4] of 6.52%. The cell viability, % of control (lower = more cytotoxic) in assay [5] is 151%. In addition, in assay [6], the viability (% of control) came out at 91.7%. Moreover, the Potency entry in assay [10] was “inactive”. Further, the Potency in assay [8] is 20.9 µM (active); in assay [11], 23.5 µM (active).
In assay [1], `CC(=O)Oc1cc2c(s1)CCN(C(C(=O)C1CC1)c1ccccc1F)C2` (stereo not drawn) registered a parasite growth, % of DMSO control of 56.7%. The molecule also came in with a parasite growth remaining, % of DMSO control (lower = more inhibition) in assay [2] of 95.5%. The molecule further had a parasite growth, % of control (lower = inhibition) in assay [3] of 40.2%. Further, the growth, % of control in assay [4] amounted to 57.5%. Further, in [5], the cell viability, % of control (lower = more cytotoxic) is 15.7%. For the same molecule, the viability (% of control) in assay [6] turned out to be 18.3%. In addition, the Potency entry in [10] was “inactive”. The values for the Potency in [8], in assay [9] and in assay [12] were 2.35 µM (active), 3.72 µM (active) and 2.96 µM (active), respectively.
`CO[C@H]1C(=O)[C@]2(C)[C@@H](OC)C[C@H]3OC[C@@]3(OC(C)=O)[C@H]2[C@H](OC(=O)c2ccccc2)[C@]2(O)C[C@H](OC(=O)[C@H](O)[C@@H](NC(=O)OC(C)(C)C)c3ccccc3)C(C)=C1C2(C)C` registered a parasite growth, % of DMSO control in [1] of 4.99%. The same molecule showed a parasite growth remaining, % of DMSO control (lower = more inhibition) in [2] of 13.7%. In assay [3], the parasite growth, % of control (lower = inhibition) amounted to 21.2%. For the same molecule, the growth, % of control in [4] worked out at 3.01%. For the same molecule, the cell viability, % of control (lower = more cytotoxic) in assay [5] was 28.9%. The viability (% of control) in assay [6] came out at 13%. Also, the Potency result in assay [10], in assay [8], in assay [11], in assay [9] and in assay [12] was “inactive” each time.
In assay [1], `Clc1cc(Cl)cc(CNc2ncncc2-c2ccc3c(c2)OCO3)c1` displayed a parasite growth, % of DMSO control of 18.8%. The same molecule yielded a parasite growth remaining, % of DMSO control (lower = more inhibition) in assay [2] of 47.6%. Besides, in assay [3], the parasite growth, % of control (lower = inhibition) was 28.4%. In assay [4], this molecule yielded a growth, % of control of 10.2%. The cell viability, % of control (lower = more cytotoxic) in assay [5] turned out to be 44.1%. For the same molecule, in assay [6], the viability (% of control) worked out at 11.1%. In addition, the Potency result in assay [7] is “inactive”.
Consider `Nc1ncnc2c1ncn2[C@@H]1O[C@@H](CO)[C@H](O)[C@H]1O`, for which, in [1], the parasite growth, % of DMSO control came to 103%. In [2], the parasite growth remaining, % of DMSO control (lower = more inhibition) was 84.1%. This molecule also gave a growth, % of control in assay [4] of 111%. Also, the cell viability, % of control (lower = more cytotoxic) in assay [5] came out at 235%. In assay [6], the viability (% of control) was found to be 117%. Moreover, the Potency entry in [10], in assay [8], in assay [11], in assay [9] and in assay [12] was “inactive” in each case.
